Experimental data taken from PubChem BioAssay AID1159580 (chemical genetic matrix, 2015).
The whole screen tested about 5,500 compounds, of which about 2,000 (36%) were called active. About 18% were inconclusive and are not listed. No stated cut-off is given here; in the data, active means normalized growth mostly below about 0.91 (no sharp cut-off); inconclusive means no clear call, values can overlap the other calls; inactive means mostly above about 0.92. The list shows a part of the results.

Test: chemical genetic growth profiling, strain panel (AID 1159580);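 further: tested at 20 µM; growth read once vehicle control cultures reached saturation at 30 °C; 1 = growth at the plate median or of vehicle wells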
Details: S. cerevisiae deletion strains, growth OD

Measured: normalized growth

O=C(/C=C/c1ccc(O)cc1)c1ccccc1O
active: locus YAL021C, strain ccr4, stronger effect = lower value 0.762 | locus YAL026C, strain drs2, stronger effect = lower value 0.359 | locus YAL030W, strain snc1, stronger effect = lower value 0.359 | locus YBL061C, strain skt5, stronger effect = lower value 0.366 | locus YBR009C, strain hhf1, stronger effect = lower value 0.25 | locus YBR023C, strain chs3, stronger effect = lower value 0.452 | locus YBR171W, strain sec66, stronger effect = lower value 0.774 | locus YBR231C, strain swc5, stronger effect = lower value 0.382 | locus YBR279W, strain paf1, stronger effect = lower value 0.423 | locus YCL011C, strain gbp2, stronger effect = lower value 0.366 | locus YCL016C, strain dcc1, stronger effect = lower value 0.446 | locus YCL061C, strain MRC1, stronger effect = lower value 0.484 | locus YCL069W, strain vba3, stronger effect = lower value 0.256 | locus YCR088W, strain abp1, stronger effect = lower value 0.639 | locus YDL005C, strain med2, stronger effect = lower value 0.759 | locus YDL040C, strain nat1, stronger effect = lower value 0.683 | locus YDR001C, strain nth1, stronger effect = lower value 0.552 | locus YDR069C, strain doa4, stronger effect = lower value 0.859 | locus YDR137W, strain rgp1, stronger effect = lower value 0.255 | locus YDR159W, strain sac3, stronger effect = lower value 0.305 | locus YDR195W, strain ref2 1.15 [resistant] | locus YDR297W, strain sur2, stronger effect = lower value 0.554 | locus YDR334W, strain swr1, stronger effect = lower value 0.301 | locus YDR335W, strain msn5, stronger effect = lower value 0.382 | locus YDR392W, strain spt3, stronger effect = lower value 0.103 | locus YEL003W, strain gim4, stronger effect = lower value 0.236 | locus YEL037C, strain rad23, stronger effect = lower value 0.667 | locus YEL061C, strain CIN8 (second series), stronger effect = lower value 0.175 | locus YER015W, strain faa2, stronger effect = lower value 0.469 | locus YER016W, strain bim1, stronger effect = lower value 0.478 | locus YER111C, strain swi4, stronger effect = lower value 0.126 | locus YER155C, strain BEM2 (second series), stronger effect = lower value 0.128 | locus YFR010W, strain ubp6, stronger effect = lower value 0.768 | locus YGL167C, strain pmr1, stronger effect = lower value 0.703 | locus YGL173C, strain kem1, stronger effect = lower value 0.585 | locus YGL227W, strain vid30, stronger effect = lower value 0.169 | locus YGL240W, strain doc1, stronger effect = lower value 0.453 | locus YGL253W, strain hxk2, stronger effect = lower value 0.2 | locus YHR013C, strain ard1, stronger effect = lower value 0.441 | locus YHR027C, strain rpn1, stronger effect = lower value 0.624 | locus YHR030C, strain SLT2, stronger effect = lower value 0.0955 | locus YHR079C, strain IRE1, stronger effect = lower value 0.119 | locus YHR142W, strain chs7, stronger effect = lower value 0.14 | locus YJL092W, strain hpr5, stronger effect = lower value 0.586 | locus YJL095W, strain BCK1 (second series), stronger effect = lower value 0.202 | locus YJL095W, strain BCK1, stronger effect = lower value 0.105 | locus YJL115W, strain asf1, stronger effect = lower value 0.684 | locus YJL129C, strain trk1, stronger effect = lower value 0.463 | locus YJL154C, strain vps35, stronger effect = lower value 0.582 | locus YJL164C, strain tpk1, stronger effect = lower value 0.275 | locus YJL166W, strain qcr8, stronger effect = lower value 0.228 | locus YJL187C, strain SWE1, stronger effect = lower value 0.355 | locus YJR066W, strain TOR1, stronger effect = lower value 0.0115 | locus YKL160W, strain elf1, stronger effect = lower value 0.229 | locus YKR026C, strain gcn3, stronger effect = lower value 0.759 | locus YKR091W, strain srl3, stronger effect = lower value 0.71 | locus YLL001W, strain dnm1, stronger effect = lower value 0.488 | locus YLL026W, stronger effect = lower value 0.325 | locus YLL041C, strain sdh2, stronger effect = lower value 0.499 | locus YLR027C, strain aat2, stronger effect = lower value 0.271 | locus YLR113W, strain HOG1, stronger effect = lower value 0.125 | locus YLR221C, strain rsa3, stronger effect = lower value 0.229 | locus YLR258W, strain gsy2, stronger effect = lower value 0.426 | locus YLR262C, strain YPT6 (second series), stronger effect = lower value 0.301 | locus YLR320W, strain mms22, stronger effect = lower value 0.145 | locus YLR342W, strain FKS1, stronger effect = lower value 0.315 | locus YLR357W, strain rsc2, stronger effect = lower value 0.726 | locus YLR370C, strain arc18, stronger effect = lower value 0.713 | locus YLR384C, strain iki3, stronger effect = lower value 0.761 | locus YML120C, strain ndi1, stronger effect = lower value 0.246 | locus YMR058W, strain fet3, stronger effect = lower value 0.383 | locus YMR125W, strain sto1, stronger effect = lower value 0.171 | locus YMR129W, stronger effect = lower value 0.656 | locus YMR205C, strain PFK2, stronger effect = lower value 0.248 | locus YMR231W, strain pep5, stronger effect = lower value 0.529 | locus YNL071W, strain lat1, stronger effect = lower value 0.0982 | locus YNL183C, strain NPR1, stronger effect = lower value 0.00476 | locus YNL209W, strain ssb2, stronger effect = lower value 0.652 | locus YNL248C, strain rpa49, stronger effect = lower value 0.379 | locus YNL322C, strain KRE1 (second series), stronger effect = lower value 0.506 | locus YNR049C, strain mso1, stronger effect = lower value 0.569 | locus YOR001W, strain rrp6, stronger effect = lower value 0.385 | locus YOR070C, strain gyp1, stronger effect = lower value 0.331 | locus YOR080W, strain dia2, stronger effect = lower value 0.766 | locus YOR083W, strain WHI5, stronger effect = lower value 0.366 | locus YOR106W, strain vam3, stronger effect = lower value 0.321 | locus YOR231W, strain MKK1, stronger effect = lower value 0.102 | locus YOR265W, strain rbl2, stronger effect = lower value 0.584 | locus YOR270C, strain vph1, stronger effect = lower value 0.285 | locus YOR290C, strain snf2, stronger effect = lower value 0.214 | locus YPL051W, strain arl3, stronger effect = lower value 0.325 | locus YPL078C, strain atp4, stronger effect = lower value 0.256 | locus YPL106C, strain sse1, stronger effect = lower value 0.609 | locus YPL240C, strain hsp82, stronger effect = lower value 0.325 | locus YPL256C, strain CLN2, stronger effect = lower value 0.103
